Assay outcomes from PubChem BioAssay.
Sfp PPTase inh = blocks B. subtilis Sfp PPTase activity | Biochemical Sfp PPTase activity, qHTS | actives 3.5% (n = 310,000) | Potency, µM, hits mostly inhibitors | Q9F4F7;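 also: the enzyme is Sfp with the accession as filed and its product quenches rhodamine fluorescence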
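Reaction rates are the 30-min fluorescence difference (ex 525, em 598 nm) in wells containing 15 nM Sfp, 5 uM rhodamine-CoA and 12.5 uM BHQ-2-YbbR at pH 7.6 with 10 mM MgCl2.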
KAT2A inh = inhibitors of human GCN5L2 histone acetyltransferase; GCN5L2 HAT assay, ThioGlo1 CoA-SH fluorescence; Q92830; actives 0.21% (n = 390,000); AID 504327; Potency, µM (titrated, usually from 58.9 µM), most hits filed as inhibitors
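qHTS, 1536-well. 20nM enzyme, pH 7.5 HEPES/EDTA/Tween-20 buffer; 15 min compound preinc., RT. Start: 75uM H3(1-25), 70uM AcCoA, 50uM ThioGlo1. Read Ex340/Em540 at t=0 (autofluorescence flag) and t=20 min.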
GLS inhibitor = glutaminase GLS (human) inhibition | O94925 | GLS enzymatic activity, qHTS titration | Potency, µM (top dose mostly 45.5 µM), usual class: inhibitors | actives 0.21% (n = 410,000) | AID 624170
Target sequence (O94925 whole entry, looked up): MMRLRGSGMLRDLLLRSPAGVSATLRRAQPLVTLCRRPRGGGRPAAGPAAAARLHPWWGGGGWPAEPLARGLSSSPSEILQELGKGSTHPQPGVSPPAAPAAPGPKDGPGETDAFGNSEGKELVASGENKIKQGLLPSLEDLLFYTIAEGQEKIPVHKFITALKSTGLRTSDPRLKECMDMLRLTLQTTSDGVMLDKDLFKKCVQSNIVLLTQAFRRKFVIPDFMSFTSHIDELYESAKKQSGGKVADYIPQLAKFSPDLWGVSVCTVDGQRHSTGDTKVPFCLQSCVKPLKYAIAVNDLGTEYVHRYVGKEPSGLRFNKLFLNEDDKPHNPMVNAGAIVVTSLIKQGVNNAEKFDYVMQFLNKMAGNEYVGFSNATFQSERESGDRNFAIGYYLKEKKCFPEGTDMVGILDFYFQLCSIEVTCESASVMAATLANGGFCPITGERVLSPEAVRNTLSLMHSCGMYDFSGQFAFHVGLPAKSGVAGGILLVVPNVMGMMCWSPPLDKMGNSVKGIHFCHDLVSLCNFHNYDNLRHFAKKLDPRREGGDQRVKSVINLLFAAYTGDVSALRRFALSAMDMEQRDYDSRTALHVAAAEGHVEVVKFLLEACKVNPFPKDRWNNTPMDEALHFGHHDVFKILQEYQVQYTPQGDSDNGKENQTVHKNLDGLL
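Glutamate formation by hKGA was monitored fluorometrically using coupled glutamate oxidase, HRP and Amplex Red. Substrate was added as 1 mM L-glutamine solution; incubation was 30 min at RT after an initial read.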
rTrxR1 inhibitor = rat TrxR1 inhibition; O89049; recombinant rTrxR1, NADPH fluorescence consumption, selenite substrate; Potency, µM (highest dose often 114 µM), actives largely listed as inhibitors; actives 1% (n = 390,000); AID 588453; also: nearly all actives have a fitted effect of over 65% in size
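Rat TrxR1 (90 nM in the dispensed reagent) was pre-reduced with 400 uM NADPH for 5 min at room temperature, then incubated with compound for 15 min. After 400 uM selenite was added, NADPH fluorescence (Ex 340/Em 450 nm) was followed for 8 min.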
TrxR1 substrate = rat thioredoxin reductase 1 substrate activity; purified TrxR1 substrate turnover, NADPH consumption readout; Potency, µM (titrated, usually from 114 µM); actives 0.01% (n = 390,000); AID 588456; also: nearly all actives have a fitted effect of over 50% in size
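Rat TrxR1, dispensed at 90 nM, was prereduced with 400 uM NADPH (final) for 5 min at ~22 deg C, then incubated with compound 15 min before 400 uM selenite. A first-read NADPH fluorescence drop versus no-compound background flagged substrates.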
VDR inhibitor = inhibitors of human vitamin D receptor. P11473. VDR-SRC2-3 peptide fluorescence polarization, 2 h. Potency, µM, actives largely listed as inhibitors. actives 0.93% (n = 400,000). AID 504847
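The screen uses fluorescence polarization to detect compounds that interfere with recruitment of the SRC2-3 coactivator peptide to VDR; plates are read after 2 h at room temperature.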
Numbers stand for hits; i = inactive; ? = inconclusive; nt = no result shown; [ ] = dose if it differs, or a comment. Rows were chosen to be rich in hits. Some 3.8% of all compounds tested hit in one or more screens of this group. Calls follow the shape of the dose curve; as a rule, active = well fitted curve in the direction sought with a large enough effect; inconclusive = small, poorly fitted or top-dose-only effect, or another doubt; inactive = no such curve, though single readings can be large; an effect the other way counts as inactive or inconclusive.

SMILES	Sfp PPTase inh	KAT2A inh	GLS inhibitor	rTrxR1 inhibitor	TrxR1 substrate	VDR inhibitor
CC1=C(C)/C(=N\OS(=O)(=O)c2ccccc2)C=CC1=O	39.8µM	?	i	?	i	35.5µM
COC(=O)CSC1=C(C#N)C(c2cccc(OC)c2)CC(=O)N1 (configuration not stated)	i	i	i	i	i	i
COc1ccccc1-c1noc(-c2ccccc2C(=O)NCc2ccco2)n1	i	i	i	i	i	i
COc1cccc(-c2ccc3ncnc(N4CCN(C)CC4)c3c2)c1	i	i	nt	nt	nt	?
COc1ccc(S(=O)(=O)O)cc1P(=O)(c1ccccc1)c1ccccc1	i	i	i	i[11.4 µM]	i[11.4 µM]	i
Cc1ccc(NC2CCCN(C(=O)c3snnc3C)C2)cc1C (configuration not stated)	i	i	i	i	i	i
CCOc1ccc(-c2[nH]nc3c2C(c2ccc(O)cc2)C(C#N)=C(N)O3)cc1 (configuration not stated)	i	i	i	i	i	i
O=C(CCN1C(=O)S/C(=C\c2ccccc2)C1=O)N1CCCCC1	i	i	i	i	i	i
O=C1c2ccc(O)c(O)c2C(=O)c2c(O)ccc(O)c21	i	?	nt	nt	nt	?
COC(=O)c1c(-c2ccc(C(C)(C)C)cc2)csc1NC(=O)C1C2CCC(O2)C1C(=O)O (configuration not stated)	11µM	?	?	i	i	45µM
COc1ccc(C2C(CC(=O)O)=C(O)C(=O)N2c2ccccc2)cc1 (configuration not stated)	i	i	i	32µM	i	i
COc1cc(C)ccc1OCCOCCOc1cccc2ccc(C)nc12	50.1µM	i	i	i	i	i
COc1ccc(-c2cc(C(=O)Nc3sc4c(c3C#N)CCCC4)c3ccccc3n2)cc1OC	i	i	i	i	i	i
CC(C(=O)NC1C(=O)N2C(C(=O)O)=C(CSc3nnnn3C)CSC12)n1cc(Br)cn1 (configuration not stated)	i	i	i	?	i	i
O=C(NCC1CCCN(Cc2cccc(OCCO)c2)C1)c1ccc(F)cc1 (configuration not stated)	i	i	i	i	i	i
COc1ccccc1-c1oc2ccccc2c(=O)c1O	i	i	nt	nt	nt	i
CCc1nc2ccc(C(=O)NCc3ccco3)cc2nc1CC	35µM	i	i	?	i	i
CN(Cc1ccco1)c1ccnc(-c2ccoc2)n1	50µM	?	nt	nt	nt	45µM
Cc1cc(C)c(C#N)c(Sc2ccccc2N)n1	i	i	i	i	i	i
CCCCn1c(=O)c(-[n+]2ccccc2)c([O-])c2ccccc21	14µM	i	i	i	i	i
O=C(Nc1ccc(N2CCOCC2)c(Cl)c1)c1c(F)c(F)c(F)c(F)c1F	i	i	i	i	i	i
CCOc1ccc(-c2csc(/C(C#N)=C\c3ccc(O)c([N+](=O)[O-])c3)n2)cc1	79µM	?	i	i	i	i
Cc1ccc(S(=O)(=O)NNc2nc3ccccc3nc2C(F)(F)F)cc1	11.2µM	i	i	i[0.457 µM]	i	?
O=C(Nc1cccc(NC(=O)c2ccc(-c3ccc(Br)cc3)o2)c1)c1ccco1	i	i	nt	79µM	i	i
O=C(COC(=O)c1ccccc1O)Nc1cc(S(=O)(=O)N2CCCCCC2)ccc1Cl	nt	i	i	i	i	i
SMILES	Sfp PPTase inh	KAT2A inh	GLS inhibitor	rTrxR1 inhibitor	TrxR1 substrate	VDR inhibitor
CC(C)(C)c1cc(CN(CCO)CCO)cc(C(C)(C)C)c1O	i	i	i	3.5µM	i	?
CC(=O)N(c1ccc2oc(=O)sc2c1)S(=O)(=O)c1cccs1	11.2µM	i	i	i	i	89.1µM
Clc1ccc(C2NCCc3sccc32)cc1 (configuration not stated)	i	i	i	i	i	i
COc1cc(CCC(=O)Nc2sccc2C#N)cc(OC)c1OC	i	i	i	i	i	i
O=C(CNC(=O)c1ccccc1Cl)Nc1ccc(F)cc1	i	i	i	i	i	i
CCn1c(N)c(C(=O)NCc2ccc3c(c2)OCO3)sc1=S	45µM	i	i	i	i	i
COc1cc(NC(=O)c2cc3sccc3n2C)cc(OC)c1	50µM	i	i	i	i	i
CCOC(=O)c1ccc[n+](CC(=O)c2ccccc2)c1	i	i	i	i	i	i
O=C(O)Cc1sc(-c2ccc(Cl)cc2)nc1-c1ccccc1	i	i	i	i	i	?
CCS(=O)(=O)c1ncc(Cl)c(C(=O)Nc2ccccc2OC)n1	i	i	i	?	i	?
CCN(c1ccccc1)S(=O)(=O)c1ccc(Cl)c(NC(=O)COC(=O)c2ccc(O)cc2)c1	i	i	i	i	i	i
Cn1nnnc1SCC1=C(C(=O)O)N2C(=O)C(NC(=O)C(OC=O)c3ccccc3)C2SC1 (configuration not stated)	i	i	nt	nt	nt	?
Cc1ccc2nc(/C(C#N)=C\c3ccc(Oc4ccc(C(F)(F)F)cc4[N+](=O)[O-])cc3)[nH]c2c1	i	i	i	i	i	i
O=C(O)c1cccc(-c2ccc(/C=N/Nc3nn[nH]n3)o2)c1	45µM	i	i	i	i	i
CSc1nc(N(C)CCO)c2sc3nc(-c4ccco4)c4c(c3c2n1)CCC4	79µM	?	13µM	7.1µM	i	?
O=C(NCC1CCCO1)c1cc(-c2ccco2)nc2ccccc12 (configuration not stated)	i	?	?	i	i	i
O=C(NC1CCC(O)CC1)c1cc(-c2ccco2)nc2ccccc12 (configuration not stated)	18µM	i	?	?	i	i
O=C(Cc1nc2ccccc2s1)c1ccc(O)cc1O	50µM	i	nt	nt	nt	nt
CN(C)c1ccc(-c2nc(-n3ccnc3)c3ccccc3n2)cc1	i	i	nt	nt	nt	25µM
Cc1cc(=S)nc(-c2ccccn2)[nH]1	35µM	i	i	?	i	i
CCCOCc1cc(CN2CCN(c3cccc(Cl)c3)CC2)c(O)c2ncccc12	nt	i	i	i	i	i
